# The campaign covered roughly 68,000 compounds. About 2,700 (4%) showed an effect of 50% or more. The sample as a whole holds a higher share of strong results than the screen did.
# Tested on: Plasmodium berghei
# Experiment: Screen against P. berghei liver stage (PbLuc), transformed with Luciferase, at 2uM
# Assay type: functional, HepG2
# Conditions: tested at 2 uM
row,SMILES,INHIBITION [%]
1,Cc1ccc2[nH]c(C(=O)NCCCn3ccnn3)c(C)c2c1,22.39
2,Cc1ccc(OCC(=O)NS(=O)(=O)c2c(C)noc2C)cc1C,57.33
3,COCCN1CCC(Cc2cnc(-c3ccccc3C(=O)O)cn2)CC1,20.44
4,Cc1nc[nH]c1C(=O)N1CCC2(CN(C)C(=O)O2)C1 (configuration not stated),36.22
5,Cc1nc(N2CCN(C)CC2)ncc1C(=O)N1CC[C@](C)(O)[C@H](C)C1,-5.13
6,Cc1ccc(N2CCC3(CCN(Cc4csc(C)n4)CC3)CC2)nn1,18.91
7,CC(C)Nc1nc2c(s1)C(=O)CN(CC1CC1)C2,-17.3
8,Cc1nc(CN2C[C@@H]3COC[C@]3(COCC(=O)N(C)C)C2)cs1,23.09
9,Cc1nc2ccccn2c1CN(Cc1cccnc1)CC1CCCO1 (configuration not stated),41.76
10,CCN(Cc1cc(F)c(OC)c(Cl)c1)Cc1noc(CC(C)C)n1,71.91
11,CCOC(C)C(=O)NS(=O)(=O)c1cccc2cc(C)cnc12 (configuration not stated),9.27
12,COc1ccc(CCC(C)Nc2cccc(SC)c2)cc1 (configuration not stated),2.5
13,CC(C)(C)C(=O)NCCC(=O)NS(=O)(=O)c1cccc(C#N)c1,-49
14,Cc1ccc2c(c1)C(=O)NCC1(CCN(C(=O)c3cnccn3)CC1)O2,64.07
15,O=C(NCC1OCCc2cn(CC3CCOCC3)nc21)c1ccsc1 (configuration not stated),-40.44
16,CCS(=O)(=O)N1CCC(c2nnc(CN3CCOCC3)n2C)CC1,37.3
17,Cc1nc(C2CCCN(C(=O)c3cc(Cl)c4c(c3)OCO4)C2)no1 (configuration not stated),50.05
18,Cc1nc[nH]c1CN(Cc1ccccc1F)C1CC(C)(C)NC(C)(C)C1,39.26
19,c1cnnc(N2CCCC2CNCc2cccs2)c1 (configuration not stated),23.86
20,N#Cc1ccc(C(=O)N2CC[C@H]3[C@@H]2CCC(=O)N3c2cccnc2)cc1,-11.44
21,CC(NC(=O)Cc1cccs1)(C(N)=O)c1cccc(Cl)c1 (configuration not stated),-18.59
22,COc1ccc2c(C)c(C(=O)NC3CCOCC3)oc2c1,-8.3

row,SMILES,INHIBITION [%]
1,O=C(Nc1nc2c(s1)CN(S(=O)(=O)C1CC1)CC2)Nc1ccccc1F,47.9
2,Cc1nc(C)n(CC2CCCN(c3ncnc4ccsc34)C2)n1 (configuration not stated),-20.93
3,O=C(NCCCOc1cccnc1)c1cn(CCc2ccccc2)nn1,41.14
4,CCc1nc(CCNC(=O)NC2CC(=O)N(C(C)(C)C)C2)cs1 (configuration not stated),3.62
5,Cc1cccc(=O)n1CCC(=O)N1CC[C@](C)(O)[C@H](C)C1,-4.52
6,Cc1ccc(CN2CC[C@H](c3nc4cccc(C(N)=O)c4[nH]3)C2)cc1,23.26
7,Cc1cc(C(=O)N2CCCC(n3ccnc3C)C2)c(C)s1 (configuration not stated),-0.55
8,NC(=O)CC1CCN(C(=O)NCc2ccc(-c3ccn[nH]3)cc2)CC1,7.13
9,O=C(NC1CCC1)C1CCC2(CN(C(=O)c3ccco3)C2)O1 (configuration not stated),-160.99
10,Cc1cn2nc(N3CCCC3C(=O)N3CCSCC3)sc2n1 (configuration not stated),55.36
11,COc1cc(NCCNC(=O)c2cc[nH]c2C)cc(OC)c1,12.43
12,CC(C)(C)n1ncc2c(=O)[nH]c(N3CCN(CCO)CC3)nc21,40.47
13,O=C(COc1cccc(Cl)c1)N1CCOCC(O)(CN2CCCC2)C1 (configuration not stated),52.1
14,CCn1c(C)nnc1CN(C)C1CCN(Cc2sc(C)nc2C)C1 (configuration not stated),65.3
15,CO[C@H]1CC[C@H]2[C@H]1OCCN2C(=O)C1=CCCC1,28.81
16,CSCC(C)(O)CNc1cccc(F)c1C#N (configuration not stated),52.6
17,Cc1ccc(C(=O)Nc2ccc(OC3CCN(C)CC3)cc2)c(C)c1,55.84
18,Cc1cc(C(=O)N2CCN(C(=O)CCC3CCCCC3)CC2)n(C)n1,74.44
19,COc1ccccc1NC(=O)c1[nH]nc(C(C)C)c1Br,-2.93
20,CCOCC(=O)N1CCC2(CC1)COC(COCc1ccccn1)C2 (configuration not stated),18.05
21,c1cncc(-c2noc(CN3CCOC(Cn4cccn4)C3)n2)c1 (configuration not stated),-0.12
22,CC(C)c1noc(CCCC(=O)N2CCN(Cc3cccnc3)CC2)n1,26.06

row,SMILES,INHIBITION [%]
1,O=C(c1ccco1)N1CCCC1C1CCN(Cc2ccccc2)CC1 (configuration not stated),3
2,O=C1C[C@H]2[C@@H](CCN2C(=O)Cc2cccs2)N1Cc1cccnc1,55.7
3,O=C(Nc1ccc2c(c1)OC1(CCCCC1)O2)c1ccc(=O)[nH]n1,-5.9
4,CCn1cc(C2CCN(Cc3ccnc(N(C)C)c3)CC2)cn1,5.17
5,COc1ccccc1C(=O)NC(CC(=O)O)c1cccs1 (configuration not stated),24.31
6,CCNC(=O)O[C@H]1COCCN(c2nc3ccccc3s2)C1,29.85
7,CC(C)Cc1cc(C(=O)NCc2nnc[nH]2)[nH]n1,16.6
8,CN1CC2(CCN(C(=O)c3ccc4nonc4c3)CC2)CC1=O,10.02
9,Cc1nc(CN2CCCC(NCCc3ccccc3Cl)C2)no1 (configuration not stated),56.67
10,O=c1ccc(-c2cccs2)nn1CN1CCOC(c2ccccc2)C1 (configuration not stated),-30.87
11,c1coc(CN2CCn3c(COCC4CC4)nnc3C2)c1,-0.24
12,CN(C)C(C(=O)N1CCCC1)c1ccccc1F (configuration not stated),-12.23
13,Cc1nsc(N2CCN(C(=O)Nc3ccc4[nH]ccc4c3)CC2)n1,57.75
14,CCNC(=O)C1CCN(Cc2csc(-c3ccc(C)o3)n2)CC1,50.12
15,CCCC(=O)N(Cc1ccncc1)C(C)CC (configuration not stated),52.98
16,O=C(c1ccco1)N1CCC[C@]2(C[C@H](Oc3ncccc3F)CO2)C1,-9.69
17,O=C(c1cc(C2CC2)on1)N1CCC(Oc2ncccc2Cl)CC1,-22.8
18,O=C(c1ccc(F)c(F)c1)N1C[C@H]2CNC[C@H]2C1,-9.69
19,COc1ccc2[nH]cc(CCNC(=O)C3CCCN(C(C)=O)C3)c2c1 (configuration not stated),13.65
20,O=C(N[C@]12CC1CN(C(=O)c1ccco1)C2)c1cccc(F)c1 (some centres not stated),52.36
21,Cc1ccc(-c2nc(C(=O)NCC3CCOC3)cs2)cc1 (configuration not stated),49.9
22,Cc1cc(C2CCC2)nc(NCCC23CCCN2CCC3)n1,-44.93

row,SMILES,INHIBITION [%]
1,Nc1nccnc1C1CN(C(=O)c2cnc(C3CC3)nc2)CCO1 (configuration not stated),39.9
2,O=C(NCC(=O)N1CCN(c2ccccc2)CC1)c1sccc1C1CC1,-31.42
3,Cc1cnn(CC2CCCCN2C(=O)c2ccccc2-n2cccn2)c1 (configuration not stated),37.68
4,C=c1ncsc1=C1NN=C(C2CCCN2C(=O)CCn2ccc(C)n2)O1 (configuration not stated),-16.2
5,O=C(c1ccc(Br)o1)N1CCN(Cc2ccc(F)cc2)CC1,10.22
6,c1cnnc(N2CCCC(NCc3cccc4c3OCO4)C2)c1 (configuration not stated),-9.98
7,CN(CCc1ccncc1)C(=O)c1sccc1OC(F)F,-120.22
8,CN(C)c1cc(C(=O)N2CCCC2)ccn1,-18.23
9,COc1ccc(N2CCC(NC(=O)c3ccc(C#N)cc3)CC2)cc1,45.62
10,CCCN1C[C@H](NC(=O)c2cc(C)no2)[C@@H](c2ccc(OC)cc2)C1,18.22
11,COCc1ccc(C(=O)NS(=O)(=O)c2ccc3c(c2)CCC(=O)N3)cc1,24.36
12,Cc1cc(C(=O)NCCN2CCCCCC2)nn1C(C)(C)C,-5.98
13,CCN(CC)c1ccc(NC(=O)NC(C)Cn2cccn2)cn1 (configuration not stated),52.3
14,CC(=O)N1CCCN(C(=O)c2cnc(OC(C)C)c(Cl)c2)CC1,31.51
15,COc1ccc(CC(=O)N2CCC(c3nnc4n3CCC4)CC2)cc1F,-25.23
16,CN1C(=O)c2cccc(NC(=O)c3ccc4c(c3)OCCO4)c2C1=O,27.8
17,Cc1ccc(CN2C[C@H]3C[C@H](C(=O)NCC4CC4)N(C)[C@H]3C2)o1,-13.53
18,COc1cc(OC)cc(C(=O)NCc2nn(C)c3c2COCC3)c1,-63.73
19,Cc1nnc(NC(=O)NCc2ccnc(N(C)C)c2)s1,29.71
20,Cc1noc(C)c1CN1CCOC2(CCCN(c3nncs3)C2)C1 (configuration not stated),31.96
21,CNC(=O)NC(=O)Cn1cc(-c2ccccc2)cn1,54.92
22,CC(C#N)NS(=O)(=O)c1ccc2c(c1)N(C)CCC2 (configuration not stated),-95.81

row,SMILES,INHIBITION [%]
1,N#Cc1cn(C2CC2)c(=O)n(CC(O)c2ccc(Cl)cc2)c1=O (configuration not stated),28.33
2,CN(C)C(=O)c1csc(-c2ccoc2)n1,38.83
3,CCc1nc(CN2CCCN(C(=O)c3ccco3)CC2)cs1,70.27
4,OCC1(Cc2ccc(Cl)cc2)CCN(Cc2ccccc2O)CC1,-58.31
5,CCn1c(CN2CCN(C(=O)C3CCC3)CC2)nc2c(F)cccc21,10.22
6,Cc1ccc(CN2CCC3(CCC(C(=O)N(C)C)O3)CC2)o1 (configuration not stated),5.14
7,CCCC(=O)N1CCC(c2ncc3c(n2)CCNC3)CC1,5.15
8,CN1CCN(Cc2cccc(NCc3ncc[nH]3)c2)CC1,8.37
9,Fc1ccccc1Sc1ccccc1CNC1=NCCN1,-39.75
10,COc1ccccc1CNC(Cc1cccs1)c1nc(C)c(C)s1 (configuration not stated),46.15
11,COCCCC(=O)Nc1cc(Cl)c(Cl)cn1,66.26
12,Cc1ccc(CN2CC[C@H]3CO[C@H](CN(C)C)[C@H]3C2)o1,-5.44
13,N#CCCN(C(=O)CCc1cccnc1)c1ccc2c(c1)OCCO2,33.26
14,CC(C)(C)NS(=O)(=O)c1cc(NC(=O)C2CC2)ccc1F,62.51
15,CCCN(CC)C(=O)c1ncn2c1CN(C)S(=O)(=O)c1ccccc1-2,15.9
16,CCC(=O)NCC(=O)NCC(C)(C)c1cccc(Br)c1,15.2
17,COCC1CC2(CCN(Cc3cccc(C#N)c3)CC2)CN1C(C)C (configuration not stated),-52.61
18,COc1ccccc1C(NC(=O)CN(C)C(C)C)c1noc(C)n1 (configuration not stated),1.8
19,CCCc1cc(CNC2CCN(c3nc(C)cc(C)n3)CC2)on1,58.59

# Source: ChEMBL document CHEMBL4513216, “Probing the Open Global Health Chemical Diversity Library for Multistage-Active Starting Points for Next-Generation Antimalarials” (ACS Infect Dis, 2020)
